Most compounds without a hit are left out; they make up all but 12% or so of the library.
HP1b chromo inh = inhibitors of HP1-beta chromodomain binding to methylated histone tails; P83916; AlphaScreen HP1-beta / biotin-H3K9me3 peptide binding; Potency, µM (top dose mostly 114 µM), for inactives: at the highest dose activity change, negative = inhibition, hits mostly inhibitors; 390,000 compounds, 0.56% hits; AID 540317; further: nearly all actives have a fitted effect of over 70% in size
Target sequence (P83916 whole entry, looked up): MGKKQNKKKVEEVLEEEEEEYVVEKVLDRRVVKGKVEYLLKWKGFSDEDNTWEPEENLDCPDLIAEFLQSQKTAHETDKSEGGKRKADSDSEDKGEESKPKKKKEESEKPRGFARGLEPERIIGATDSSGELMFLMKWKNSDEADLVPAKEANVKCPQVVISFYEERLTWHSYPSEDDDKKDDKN
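Compound inhibition of the preformed complex between 50 nM HP1-beta and 50 nM biotinylated H3K9me3 peptide was read by AlphaScreen. Buffer was PBS pH 7.4 with 0.01% Tween-20. Incubations ran 30 min at room temperature, with 10 ug/mL donor/acceptor beads.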
BAZ2B inh = BAZ2B (human) inhibition | Potency, µM (doses to about 114 µM), inactives show top-dose activity change, negative = inhibition, usual class: inhibitors | 360,000 compounds, 4.4% hits | Q9UIF8 | AlphaScreen BAZ2B-H3K14Ac peptide displacement; further: on the % scale 0 is the no-effect control and ±100 the full control effect; nearly all actives have a fitted effect of over 60% in size
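Multi-concentration screen (max 110 uM) measuring displacement of acetylated histone H3 peptide from BAZ2B by AlphaScreen, using 50 nM protein, 50 nM peptide and 10 ug/mL streptavidin donor plus Ni-chelate acceptor beads.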
Sfp inh = inhibitors of Bacillus subtilis Sfp phosphopantetheinyl transferase; Q9F4F7; Biochemical Sfp PPTase activity, qHTS; Potency, µM, without a hit: largest response in the series, negative = inhibition, hits mostly inhibitors; 310,000 compounds, 3.5% hits; AID 1490;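 further: the enzyme is Sfp with the accession as filed and its product quenches rhodamine fluorescence; 0% = enzyme reaction without inhibitor and -100% = no enzyme wells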
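Sfp 15 nM + cpd, 15 min RT; start w/ rhodamine-CoA 5 uM, BHQ-2-YbbR 12.5 uM (final); 50 mM Hepes pH 7.6, 10 mM MgCl2, 0.01% NP-40, 0.01% BSA; read 525/598 nm at 0 and 30 min.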
PLK1 PBD inh = blocks phosphopeptide binding to human PLK1 polo-box domain; P53350; Plk1 PBD binding of FITC phosphopeptide, fluorescence polarization; Potency, µM, inactives show max response, negative = inhibition, most hits filed as inhibitors; 360,000 compounds, 2.8% hits; further: series mostly up to about 57 µM; on the % scale 0 is the no-effect control and ±100 the full control effect; nearly all actives have a fitted effect of over 65% in size
JMJD2A Tudor inh = inhibitors of human JMJD2A Tudor domain | AlphaScreen JMJD2A-Tudor / H3K4me3 peptide binding | Potency, µM (series often up to 114 µM), without a hit: at the top dose activity change, negative = inhibition, usual class: inhibitors | 390,000 compounds, 4.4% hits | AID 504339; further: on the % scale 0 is the no-effect control and ±100 the full control effect; nearly all actives have a fitted effect of over 50% in size
G9a inh = inhibitors of human histone lysine methyltransferase G9a; 350,000 compounds, 8.8% hits; Potency, µM (titrated, usually from 102 µM), without a hit: top-dose activity, negative = inhibition, most hits filed as inhibitors; G9a H3K9 monomethylation, AlphaScreen, 2 h; further: on the % scale 0 is the no-effect control and ±100 the full control effect; nearly all actives have a fitted effect of over 75% in size
Target sequence (Q96KQ7 913-1193 limits assumed): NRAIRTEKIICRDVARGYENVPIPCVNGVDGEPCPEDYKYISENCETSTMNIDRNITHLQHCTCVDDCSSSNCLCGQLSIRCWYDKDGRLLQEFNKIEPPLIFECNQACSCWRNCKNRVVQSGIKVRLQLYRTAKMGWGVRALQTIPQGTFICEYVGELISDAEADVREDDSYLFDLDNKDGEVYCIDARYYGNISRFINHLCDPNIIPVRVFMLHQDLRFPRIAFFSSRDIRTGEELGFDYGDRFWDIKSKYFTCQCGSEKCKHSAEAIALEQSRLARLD
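Enzyme 20 nM + cpd, 15 min RT; add b-H3K9 pep 500 nM / SAM 20 uM; 2 h RT; anti-H3K9me1 Ab 0.5 ug/mL + SA donor / anti-rabbit acceptor beads 20 ug/mL each, 10 min; AlphaScreen read.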
Active calls of the source: *; u = inconclusive; x = no result shown; [ ] = another dose, or the depositor's remark. The call rests on the fitted dose curve; in most records, active means well fitted curve in the direction sought with a large enough effect; inconclusive means small, poorly fitted or top-dose-only effect, or another doubt; inactive means no such curve, though single readings can be large; an effect the other way counts as inactive or inconclusive. Potency means the concentration at half of the fitted maximal effect.

SMILES	HP1b chromo inh	BAZ2B inh	Sfp inh	PLK1 PBD inh	JMJD2A Tudor inh	G9a inh
CCCCOc1ccc(C2C(=O)N(C3CCCCC3)CC(=O)N2CCCC)cc1 (stereo not given)	46%	13%	x	x	2%	7%[59 µM]
CCCCc1n[nH]c(=S)n1Cc1ccccc1	8%	-27%	9%	-9%	4µM*	u
O=C(Nc1nnc(-c2ccco2)o1)c1ccc(Cl)s1	56%	u	32%	4%	0%	79µM*
O=C(CCC(=O)N(CC(=O)NC1CCCC1)Cc1ccccc1Cl)Nc1nccs1	0%	2%	14%	-17%	-12%	-8%[59 µM]
CC1CCN(Cc2c(C#N)c3ccccc3n2C)CC1	93%	18%	-4%	-3%	13%	25µM*
COc1ccc(/C=C2\CCc3ccccc3C2=O)cc1O	-14%	u	-8%	-4%	u	79µM*
O=C(CN(CCc1ccccc1)S(=O)(=O)c1ccccc1)NCc1ccc(Cl)cc1	59%	5%	x	x	-9%	5%[59 µM]
Cc1n[nH]c(=S)n1/N=C/c1ccc(-c2ccccc2[N+](=O)[O-])o1	3%	-32%	8.9µM*	-16%	40µM*	u
CCCn1c(=O)c2ccccc2n2c(=S)[nH]nc12	27%	-5%	79µM*	-12%	1.4µM*	3.5µM*
Cc1ccc(C)c(N(Cc2cc3ccc(C)cc3[nH]c2=O)C(=O)c2ccco2)c1	15%	-9%	-16%	-1%	-15%	-5%[59 µM]
CC(C)CCn1c(=O)c2cccnc2n(CC(=O)Nc2ccccc2F)c1=O	18%	6%	x	x	-11%	3%[59 µM]
CC12CCC(c3nnc(SCc4ccc(Cl)cc4)nc31)C2(C)C (stereo not given)	64%	25%	-6%	-5%	24%	13%[59 µM]
N/C(Cc1cccc2ccccc12)=N\OC(=O)c1ccc2c(c1)OCO2	-21%	-8%	20%	24µM*	u	-32%
CC1CCN(CCOCCOc2ccc(Cl)cc2Br)CC1	u	79µM*	56µM*	-16%	4.5µM*	10µM*
CCOC(=O)C1=C(O)/C(=C\c2ccc(O)c(OCC)c2)N=C1C	1%	-19%	-1%	14%	-7%	u
CCCN1C(=O)/C(=C/c2ccccc2OCc2ccc(C(=O)O)cc2)NC1=S	-25%	-29%	10%	-17%	-28%	u
Cc1ccc(NC(=O)Cn2c(=O)n(CCCS(=O)(=O)C3CCCCC3)c(=O)c3ccccc32)cc1F	26%	1%	x	x	10%	-3%[59 µM]
CN1CCN(c2ncc3nc(-c4ccc(Cl)cc4)c(=O)n(Cc4ccc(F)cc4)c3n2)CC1	x	x	-20%	x	x	-5%[0.501 µM]
O=C(Nc1nccs1)c1ccc(-c2ccc([N+](=O)[O-])cc2)o1	46%	u	25µM*	-5%	-33%	x
O=C(O)c1ccc(-n2c(-c3cc(-c4ccco4)[nH]n3)n[nH]c2=S)cc1	12%	45µM*	45µM*	0%	20µM*	4%[0.501 µM]
CCN1CCN(c2cc(C)c3cc(NC(=S)N4CC(C)CC(C)C4)ccc3n2)CC1 (stereo not given)	1%	u	0%	-6%	-35%	35µM*
COc1ccc(Cl)c(NCCC(=O)O)c1	23%	8%	-1%	-7%	15%	u
CCN1C(=O)/C(=C\N2CCN(C)CC2)SC1=S	24%	-32%	5%	-2%	-19%	-28%
CCn1c(/C=C\c2ccccc2C)nc2ccccc2c1=O	96%	10%	4%	-7%	54%	112%
CCN(CC)c1ccc(/C=N/N2CCN(Cc3ccccc3)CC2)cc1	u	14µM*	-17%	2%	22µM*	10µM*
COc1ccccc1NS(=O)(=O)c1cccc(C(=O)N/N=C/c2c(C)nn(-c3ccccc3)c2N2CCCC2)c1	11%	-30%	6%	-8%	-25%	-5%[59 µM]
CCc1ccc(N2CC(C(=O)OCC(=O)NNC(=O)c3ccccc3)CC2=O)cc1 (stereo not given)	36%	8%	x	-4%	-16%	26%
